PubChem BioAssay (EPA / NIEHS)
Calls of active or inactive are those of the source. The calls were made as follows: active = hit-call score of the fitted dose curve at least 0.9, where 1 is the maximum; inactive = score below 0.9.

Legend:
[1] = ATG_CRE_CIS: Attagene CIS-FACTORIAL HepG2 Assay for human cAMP Responsive Element (CRE) binding protein 3 (AID 2282926); details: HepG2 CRE cis-reporter, Attagene multiplexed mRNA; actives raise or lower the signal
Summary of the method: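 Readout: fluorescently labelled reporter transcripts resolved by capillary electrophoresis after RT-PCR, taken 24 h post-dosing in transfected HepG2. Endogenous transcription factor activity drives each cis-element reporter; gain or loss of signal fitted relative to DMSO control.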

[2] = target: CCAAT/enhancer-binding protein beta (Homo sapiens) (UniProt P17676); test: ATG_C_EBP_CIS: Attagene CIS-FACTORIAL HepG2 Assay for human CCAAT/Enhancer Binding Protein (C/EBP) beta (AID 2282927); details: HepG2 Attagene cis-factorial transcription factor reporter; actives raise or lower the signal
Summary of the method: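 HepG2, transient MRTU transfection, 24 h treatment. RT-PCR plus CE fluorescence; DMSO negative control, bidirectional fit.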

[3] = ATG_CMV_CIS: Attagene CIS-FACTORIAL HepG2 Assay for human CMV (Internal Marker) (AID 2282928); details: HepG2 CMV promoter reporter, transcription factor profiling; actives raise or lower the signal;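 also: endpoint acts as a background internal control marker rather than a target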
Summary of the method: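 Reporter transcripts from transfected HepG2 cells are isolated after 24 h of chemical dosing, reverse-transcribed and amplified. Fragments labeled with 6-FAM are cut with HpaI and quantified by capillary electrophoresis; DMSO defines baseline.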

[4] = target: Aryl hydrocarbon receptor (Homo sapiens) (UniProt P35869); test: ATG_Ahr_CIS: Attagene CIS-FACTORIAL HepG2 Assay for human Aryl Hydrocarbon Receptor (Ahr) (AID 2282930); details: HepG2 AhR cis-factorial reporter transcription; actives raise or lower the signal
Summary of the method: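 Endogenous factor activity is tracked through cis-promoter reporter units transfected into HepG2 cells. Transcript levels at 24 h are read by fluorescent RT-PCR and capillary electrophoresis, with activity in either direction scored relative to DMSO.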

[5] = ATG_AP_1_CIS: Attagene CIS-FACTORIAL HepG2 Assay for human Activator Protein 1 (AP-1) (AID 2282931); details: HepG2 Attagene cis-factorial AP-1 reporter mRNA; actives raise or lower the signal
Summary of the method: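 We transfected HepG2 cells transiently with a set of cis-regulated reporter transcription units, dosed them for 24 h, and quantified reporter mRNA via RT-PCR and capillary electrophoresis, scoring gain or loss of signal relative to DMSO.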

[6] = ATG_AP_2_CIS: Attagene CIS-FACTORIAL HepG2 Assay for human Activator Protein 2 (AP-2) (AID 2282932); details: HepG2 AP-2 cis-reporter, Attagene transcription factor profiling; actives raise or lower the signal
Summary of the method: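 Liver-derived HepG2 line, cis-reporter system measuring endogenous factors; 24 h dosing; reporter mRNA detected by fluorescent RT-PCR and capillary electrophoresis.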

[7] = ATG_BRE_CIS: Attagene CIS-FACTORIAL HepG2 Assay for human Bone Morphogenetic Protein (BMP) Response Element (BRE) (AID 2282933); details: HepG2 BMP response element reporter, Attagene transcription factor profiling; actives raise or lower the signal
Summary of the method: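 Read-out: reporter mRNA induction quantified by RT-PCR and capillary electrophoresis after 24 h chemical exposure of transfected HepG2 cells. Endogenous factor activity on the BMP response element; gain or loss fitted against DMSO baseline.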

[8] = target: Retinoic acid receptor alpha (Homo sapiens) (UniProt P10276); test: ATG_DR5_RAR_CIS: Attagene CIS-FACTORIAL HepG2 Assay for human Retinoic Acid Receptor Alpha (RARE), DR5 submotif (AID 2282934); details: HepG2 Attagene cis-factorial RARE DR5 reporter, mRNA; actives raise or lower the signal
Summary of the method: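 After 24 h of chemical exposure, transiently transfected HepG2 cells were lysed for total RNA; the DR5-regulated reporter transcript was quantified via RT-PCR and capillary electrophoresis, with activity fitted bidirectionally against DMSO.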

[9] = target: Transcription factor E2F1 (Homo sapiens) (UniProt Q01094); test: ATG_E2F_CIS: Attagene CIS-FACTORIAL HepG2 Assay for human E2F Transcription Factor 1 (AID 2282935); details: HepG2 Attagene cis-reporter, E2F reporter RNA transcripts; actives raise or lower the signal
Summary of the method: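 Liver-derived HepG2 cells expressing transfected promoter-driven reporter units received test chemical for 24 hours. Signal gains or losses were fitted bidirectionally against DMSO.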

[10] = ATG_E_Box_CIS: Attagene CIS-FACTORIAL HepG2 Assay for human Enhancer Box (E-box) (AID 2282936); details: HepG2 E-box cis-reporter transcription, actives raise or lower the signal
Summary of the method: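 In this cell-based setup, HepG2 cells bearing transfected promoter-driven reporter units were exposed to chemicals for 24 h; reporter transcripts were amplified, 6-FAM-labelled, cut with HpaI and sized by capillary electrophoresis.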

[11] = ATG_M_61_CIS: Attagene CIS-FACTORIAL HepG2 Assay for M61 Transcription Factor (Internal Marker) (AID 2282937); details: HepG2 Attagene CIS-FACTORIAL M61 internal marker reporter; actives raise or lower the signal
Summary of the method: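 Multiplexed reporter mRNA assay, HepG2 human hepatoma cells, 24 h treatment. Signal: FAM-labelled, HpaI-digested RT-PCR fragments by CE. Fit: bidirectional, baseline DMSO.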

[12] = ATG_EGR_CIS: Attagene CIS-FACTORIAL HepG2 Assay for human Early Growth Response 1 (EGR1) (AID 2282938); details: HepG2 Attagene CIS-FACTORIAL EGR reporter mRNA; actives raise or lower the signal
Summary of the method: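 Multiplexed cis-reporter system in human hepatoma HepG2 cells, transiently transfected. Cells are dosed for 24 h; reporter transcripts are amplified, fluorescently tagged and sized by capillary electrophoresis, with DMSO as negative control.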

[13] = ATG_M_19_CIS: Attagene CIS-FACTORIAL HepG2 Assay for M19 Transcription Factor (Internal Marker) (AID 2282939); details: HepG2 Attagene CIS-FACTORIAL M19 internal marker reporter; actives raise or lower the signal
Summary of the method: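 Readout: fluorescent reporter-transcript fragments by capillary electrophoresis after RT-PCR. Human HepG2 liver cells carried transfected MRTU constructs reporting endogenous transcription-factor activity; exposure 24 h. Gain or loss of signal fitted relative to DMSO.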

[14] = ATG_Ets_CIS: Attagene CIS-FACTORIAL HepG2 Assay for human Erythroblast Transformation Specific (ETS) (AID 2282941); details: HepG2 ETS cis-reporter transcription, actives raise or lower the signal
Summary of the method: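 Bidirectional fit versus DMSO of reporter mRNA signal, detected by RT-PCR and capillary electrophoresis in HepG2 cells transiently transfected with cis-element reporters and dosed 24 h.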

[15] = target: Hepatocyte nuclear factor 3-beta (Homo sapiens) (UniProt Q9Y261); test: ATG_FoxA2_CIS: Attagene CIS-FACTORIAL HepG2 Assay for human Forkhead box A2 (FOXA2) (AID 2282942); details: HepG2 cis-reporter transcription factor activity, 24 h; actives raise or lower the signal
Summary of the method: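 Multiplexed cis-element reporter assay in transiently transfected HepG2. Twenty-four hours post-dosing, RNA was reverse-transcribed, amplified, FAM-labelled, HpaI-digested and separated by CE. Activity gain or loss relative to DMSO.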

[16] = ATG_FoxO_CIS: Attagene CIS-FACTORIAL HepG2 Assay for human Forkhead box O (FoxO) (AID 2282943); details: HepG2 Attagene cis-reporter, FoxO element, mRNA; actives raise or lower the signal
Summary of the method: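 Transfected HepG2 reporter cells exposed to test chemical for 24 h; reporter RNA measured by reverse transcription, PCR and fluorescent capillary electrophoresis; curves fitted for increases and decreases against DMSO.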

[17] = ATG_GATA_CIS: Attagene CIS-FACTORIAL HepG2 Assay for human GATA Binding Protein (AID 2282944); details: HepG2 GATA cis-element reporter, Attagene multiplex mRNA; actives raise or lower the signal
Summary of the method: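 Read-out: fluorescent reporter mRNA fragments resolved by capillary electrophoresis after RT-PCR. Human liver HepG2 cells carried transiently transfected cis-regulated reporter constructs; chemicals incubated 24 h; gain or loss of signal fitted relative to DMSO.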

[18] = ATG_GLI_CIS: Attagene CIS-FACTORIAL HepG2 Assay for human Zinc Finger Protein GLI1 (AID 2282945); details: HepG2, Attagene cis-factorial reporter mRNA, GLI element; actives raise or lower the signal
Summary of the method: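 Transiently transfected HepG2 cells report endogenous transcription factor activity via cis-element-driven reporter units. After 24 h compound exposure, reporter mRNA was measured by RT-PCR with capillary electrophoresis; bidirectional fitting against DMSO baseline.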

[19] = ATG_ERE_CIS: Attagene CIS-FACTORIAL HepG2 Assay for Estrogen Response Element (ERE) (AID 2282940); details: HepG2 ERE cis-reporter, Attagene RNA transcript; actives raise or lower the signal
Summary of the method: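 Readout: reporter mRNA induction by RT-PCR, FAM-labelled primer extension, HpaI digestion and capillary electrophoresis, 24 h after dosing transfected HepG2 cells. Endogenous transcription factors act on cis-element-regulated reporters. Gain or loss fitted against DMSO.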

Chain of Hepatocyte nuclear factor 3-beta (Homo sapiens) (Q9Y261 whole entry, looked up): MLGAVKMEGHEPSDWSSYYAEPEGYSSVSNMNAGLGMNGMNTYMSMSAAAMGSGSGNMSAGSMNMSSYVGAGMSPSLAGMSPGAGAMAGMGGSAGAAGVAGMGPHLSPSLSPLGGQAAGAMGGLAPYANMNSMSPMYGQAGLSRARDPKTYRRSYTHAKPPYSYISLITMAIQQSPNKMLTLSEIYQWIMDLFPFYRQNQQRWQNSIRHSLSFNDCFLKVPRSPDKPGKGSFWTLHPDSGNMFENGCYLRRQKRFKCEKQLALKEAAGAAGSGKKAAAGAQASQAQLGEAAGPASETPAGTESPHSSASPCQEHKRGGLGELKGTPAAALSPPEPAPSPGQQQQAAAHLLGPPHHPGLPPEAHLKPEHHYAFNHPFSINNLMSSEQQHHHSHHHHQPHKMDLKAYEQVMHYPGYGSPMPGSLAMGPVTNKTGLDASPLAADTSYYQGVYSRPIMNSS
Chain of CCAAT/enhancer-binding protein beta (Homo sapiens) (P17676 whole entry, looked up): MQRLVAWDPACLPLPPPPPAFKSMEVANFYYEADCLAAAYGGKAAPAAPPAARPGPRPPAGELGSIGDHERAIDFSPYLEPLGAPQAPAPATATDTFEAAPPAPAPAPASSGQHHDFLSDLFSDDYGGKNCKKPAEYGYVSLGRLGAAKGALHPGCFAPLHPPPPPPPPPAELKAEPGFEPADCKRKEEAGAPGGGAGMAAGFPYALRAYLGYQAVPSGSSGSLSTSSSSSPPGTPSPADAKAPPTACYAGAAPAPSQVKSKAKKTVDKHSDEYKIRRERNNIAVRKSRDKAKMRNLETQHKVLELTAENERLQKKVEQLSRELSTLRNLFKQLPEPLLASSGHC
Chain of Aryl hydrocarbon receptor (Homo sapiens) (P35869 whole entry, looked up): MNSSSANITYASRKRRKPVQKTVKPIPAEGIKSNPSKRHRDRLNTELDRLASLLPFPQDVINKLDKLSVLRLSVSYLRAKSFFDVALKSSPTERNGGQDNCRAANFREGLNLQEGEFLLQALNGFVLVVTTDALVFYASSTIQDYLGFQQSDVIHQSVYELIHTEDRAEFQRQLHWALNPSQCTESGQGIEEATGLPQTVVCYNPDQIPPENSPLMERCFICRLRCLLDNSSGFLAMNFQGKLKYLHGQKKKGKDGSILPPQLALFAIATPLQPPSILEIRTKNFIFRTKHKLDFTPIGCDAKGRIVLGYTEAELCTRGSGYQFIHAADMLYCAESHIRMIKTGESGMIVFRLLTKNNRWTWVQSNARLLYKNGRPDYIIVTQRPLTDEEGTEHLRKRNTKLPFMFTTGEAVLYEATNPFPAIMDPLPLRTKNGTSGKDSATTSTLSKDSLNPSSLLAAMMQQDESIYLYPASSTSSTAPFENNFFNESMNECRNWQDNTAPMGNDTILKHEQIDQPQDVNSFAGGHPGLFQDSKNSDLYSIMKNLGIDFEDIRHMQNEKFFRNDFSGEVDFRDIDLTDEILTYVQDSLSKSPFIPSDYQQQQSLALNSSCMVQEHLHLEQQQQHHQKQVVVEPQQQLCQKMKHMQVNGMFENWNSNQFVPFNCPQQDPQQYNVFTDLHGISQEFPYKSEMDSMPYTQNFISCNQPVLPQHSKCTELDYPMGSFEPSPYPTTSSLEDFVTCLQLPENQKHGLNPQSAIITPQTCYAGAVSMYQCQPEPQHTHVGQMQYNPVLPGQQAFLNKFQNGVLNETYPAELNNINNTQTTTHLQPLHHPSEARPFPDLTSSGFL
Chain of Transcription factor E2F1 (Homo sapiens) (Q01094 whole entry, looked up): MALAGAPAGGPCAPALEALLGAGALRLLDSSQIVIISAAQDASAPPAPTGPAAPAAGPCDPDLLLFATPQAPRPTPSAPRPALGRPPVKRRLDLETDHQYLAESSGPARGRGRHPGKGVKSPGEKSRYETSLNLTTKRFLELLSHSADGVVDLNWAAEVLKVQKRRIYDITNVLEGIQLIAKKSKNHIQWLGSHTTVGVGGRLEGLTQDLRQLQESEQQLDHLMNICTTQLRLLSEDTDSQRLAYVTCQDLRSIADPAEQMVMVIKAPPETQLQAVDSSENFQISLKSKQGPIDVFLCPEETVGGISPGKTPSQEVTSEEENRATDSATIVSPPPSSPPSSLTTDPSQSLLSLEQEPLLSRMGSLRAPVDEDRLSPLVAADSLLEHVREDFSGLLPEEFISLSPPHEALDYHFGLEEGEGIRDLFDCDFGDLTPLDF
Chain of Retinoic acid receptor alpha (Homo sapiens) (P10276 whole entry, looked up): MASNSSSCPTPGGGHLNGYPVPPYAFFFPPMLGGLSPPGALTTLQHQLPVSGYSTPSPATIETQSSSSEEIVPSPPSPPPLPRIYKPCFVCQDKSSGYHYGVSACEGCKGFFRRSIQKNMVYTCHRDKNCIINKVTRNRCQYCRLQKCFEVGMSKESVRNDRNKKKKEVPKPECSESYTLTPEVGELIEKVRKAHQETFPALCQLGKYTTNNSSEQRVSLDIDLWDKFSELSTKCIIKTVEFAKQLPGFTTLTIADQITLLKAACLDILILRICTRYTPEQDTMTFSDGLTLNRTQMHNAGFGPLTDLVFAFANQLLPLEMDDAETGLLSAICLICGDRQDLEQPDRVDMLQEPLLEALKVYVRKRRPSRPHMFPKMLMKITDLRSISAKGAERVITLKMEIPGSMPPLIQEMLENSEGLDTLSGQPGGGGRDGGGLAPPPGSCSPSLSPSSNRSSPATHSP

CCCCCC(CO)CCC (stereo not drawn)
outcome [1]: inactive | outcome [2]: inactive | outcome [3]: inactive | outcome [4]: inactive | outcome [5]: inactive | outcome [6]: inactive | outcome [7]: inactive | outcome [8]: inactive | outcome [9]: inactive | outcome [10]: inactive | outcome [11]: inactive | outcome [12]: inactive | outcome [13]: inactive | outcome [14]: inactive | outcome [15]: inactive | outcome [16]: inactive | outcome [17]: inactive | outcome [18]: inactive

CC1=CCC2C(C1)C2(C)C (stereo not drawn)
outcome [1]: inactive | outcome [2]: inactive | outcome [3]: inactive | outcome [4]: inactive | outcome [5]: inactive | outcome [6]: inactive | outcome [7]: inactive | outcome [9]: inactive | outcome [10]: inactive | outcome [11]: inactive | outcome [12]: inactive | outcome [13]: inactive | AC50 [19]: 82 µM (active) | outcome [14]: inactive | outcome [15]: inactive | outcome [16]: inactive | outcome [17]: inactive | outcome [18]: inactive

CCCC[n+]1ccccc1
outcome [1]: inactive | outcome [2]: inactive | outcome [3]: inactive | outcome [4]: inactive | outcome [5]: inactive | outcome [6]: inactive | outcome [7]: inactive | outcome [8]: inactive | outcome [9]: inactive | outcome [10]: inactive | outcome [11]: inactive | outcome [12]: inactive | outcome [13]: inactive | outcome [14]: inactive | outcome [15]: inactive | outcome [18]: inactive

O=[N+]([O-])c1cc(C(F)(F)F)ccc1Cl
outcome [1]: inactive | outcome [2]: inactive | outcome [3]: inactive | outcome [4]: inactive | outcome [5]: inactive | outcome [6]: inactive | outcome [7]: inactive | outcome [9]: inactive | outcome [10]: inactive | outcome [11]: inactive | outcome [12]: inactive | outcome [13]: inactive | outcome [14]: inactive | outcome [15]: inactive | outcome [16]: inactive | outcome [18]: inactive
